We go through 1 sequence from PMC7862700, “An all-to-all approach to the identification of sequence-specific readers for epigenetic DNA modifications on cytosine”.

What all share (test): DAPPL (digital affinity profiling via proximity ligation, sequencing); 10 mM Tris-HCl pH 7.5, 50 mM NaCl, 1 mM DTT, 4% glycerol, room temperature, 30 min; GST-TFs on glutathione beads, 16-mer random dsDNA library, 0.1% formaldehyde crosslink after washing; high values mean tight binding
In one experiment the target is T1, FLI1 (Homo sapiens, UniProt Q01543 1-452).
T1 sequence: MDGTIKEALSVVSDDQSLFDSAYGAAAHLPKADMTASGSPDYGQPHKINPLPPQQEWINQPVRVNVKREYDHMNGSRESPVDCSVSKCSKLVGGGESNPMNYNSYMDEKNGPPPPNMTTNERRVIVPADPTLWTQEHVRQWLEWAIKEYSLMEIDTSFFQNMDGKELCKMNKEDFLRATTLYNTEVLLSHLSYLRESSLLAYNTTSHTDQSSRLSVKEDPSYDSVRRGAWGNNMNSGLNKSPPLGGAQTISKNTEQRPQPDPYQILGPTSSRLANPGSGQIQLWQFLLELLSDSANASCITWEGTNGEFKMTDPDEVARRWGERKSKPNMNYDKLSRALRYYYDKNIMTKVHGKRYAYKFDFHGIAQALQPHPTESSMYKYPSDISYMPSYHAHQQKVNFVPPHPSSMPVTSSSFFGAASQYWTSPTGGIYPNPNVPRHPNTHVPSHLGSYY
The following applies: protein: recombinant; tags: N-terminal GST; dsDNA, one strand shown. Put shortly: (§1)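 Binding signal is given per hexamer as its read frequency for a factor divided by its frequency in the tag-only sample. GST-fused human transcription factors were expressed in yeast, captured on glutathione beads, barcoded with DNA and pooled with that sample, then incubated with 200 nmole of a 16-mer random double-stranded DNA library in Tris/NaCl/DTT/glycerol buffer for 30 min at room temperature. The pools were then washed, crosslinked, proximity-ligated, amplified by PCR and sequenced on an Illumina NextSeq500.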

In another experiment the target is T2, ELK1 (Homo sapiens, UniProt P19419 1-428).
T2 sequence: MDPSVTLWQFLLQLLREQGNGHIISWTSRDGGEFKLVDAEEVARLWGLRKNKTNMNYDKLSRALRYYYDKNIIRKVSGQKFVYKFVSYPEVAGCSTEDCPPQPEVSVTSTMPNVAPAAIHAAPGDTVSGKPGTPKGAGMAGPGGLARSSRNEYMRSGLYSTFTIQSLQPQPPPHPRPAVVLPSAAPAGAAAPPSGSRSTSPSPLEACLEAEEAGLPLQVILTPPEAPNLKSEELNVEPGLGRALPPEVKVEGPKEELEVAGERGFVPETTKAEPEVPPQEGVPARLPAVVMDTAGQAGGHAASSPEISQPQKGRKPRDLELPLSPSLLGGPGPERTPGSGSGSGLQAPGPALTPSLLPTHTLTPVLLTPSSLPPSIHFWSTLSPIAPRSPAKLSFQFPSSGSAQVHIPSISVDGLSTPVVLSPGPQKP
The following applies: protein: recombinant; tags: N-terminal GST; dsDNA, one strand shown. Put shortly:
as §1

The target in another experiment is T3, GABPA (Homo sapiens, UniProt Q06546 1-454).
T3 sequence: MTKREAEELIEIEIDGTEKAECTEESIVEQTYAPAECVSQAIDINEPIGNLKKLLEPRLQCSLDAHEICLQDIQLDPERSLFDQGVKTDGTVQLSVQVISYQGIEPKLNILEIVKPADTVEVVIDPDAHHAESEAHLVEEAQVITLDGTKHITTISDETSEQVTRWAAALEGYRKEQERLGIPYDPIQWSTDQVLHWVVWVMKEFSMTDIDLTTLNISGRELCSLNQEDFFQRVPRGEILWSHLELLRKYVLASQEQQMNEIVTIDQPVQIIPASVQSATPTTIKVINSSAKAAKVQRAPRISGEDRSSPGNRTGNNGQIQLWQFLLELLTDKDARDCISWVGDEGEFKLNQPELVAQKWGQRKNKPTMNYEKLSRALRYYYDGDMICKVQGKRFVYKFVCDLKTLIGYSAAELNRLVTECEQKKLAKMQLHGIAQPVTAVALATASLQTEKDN
The following applies: protein: recombinant; tags: N-terminal GST; dsDNA, one strand shown. Put shortly:
as §1

The target of another experiment is T4, ERG (Homo sapiens, UniProt P11308 1-479).
T4 sequence: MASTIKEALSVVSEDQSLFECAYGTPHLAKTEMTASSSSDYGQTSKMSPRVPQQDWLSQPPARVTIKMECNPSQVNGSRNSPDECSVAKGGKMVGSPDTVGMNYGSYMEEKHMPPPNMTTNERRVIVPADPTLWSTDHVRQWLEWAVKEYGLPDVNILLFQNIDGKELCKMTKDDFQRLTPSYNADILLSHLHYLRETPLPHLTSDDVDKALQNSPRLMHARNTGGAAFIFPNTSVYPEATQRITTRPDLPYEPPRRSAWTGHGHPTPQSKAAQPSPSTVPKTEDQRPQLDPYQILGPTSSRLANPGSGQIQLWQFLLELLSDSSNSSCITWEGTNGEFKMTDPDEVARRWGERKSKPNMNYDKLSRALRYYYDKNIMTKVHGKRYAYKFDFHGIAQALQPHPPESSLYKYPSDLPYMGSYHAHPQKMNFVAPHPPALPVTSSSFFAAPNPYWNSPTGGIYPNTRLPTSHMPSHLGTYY
The following applies: protein: recombinant; tags: N-terminal GST; dsDNA, one strand shown. Put shortly: as §1

In another experiment the target is ELF1 (Homo sapiens, UniProt P32519 1-619). The following applies: protein: recombinant; tags: N-terminal GST; dsDNA, one strand shown. Put shortly: as §1
In another experiment the target is T5, EHF (Homo sapiens, UniProt Q9NZC4 1-300).
T5 sequence: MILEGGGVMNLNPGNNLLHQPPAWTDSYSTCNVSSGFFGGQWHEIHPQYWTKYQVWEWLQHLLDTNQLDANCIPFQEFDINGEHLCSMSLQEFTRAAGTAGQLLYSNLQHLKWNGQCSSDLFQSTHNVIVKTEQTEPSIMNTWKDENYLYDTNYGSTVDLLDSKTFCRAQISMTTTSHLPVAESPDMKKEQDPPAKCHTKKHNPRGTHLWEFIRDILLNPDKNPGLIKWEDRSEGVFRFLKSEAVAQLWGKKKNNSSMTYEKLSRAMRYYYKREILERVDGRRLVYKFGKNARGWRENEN
The following applies: protein: recombinant; tags: N-terminal GST; dsDNA, one strand shown. Put shortly: as §1

Another experiment addresses SPI1 (Homo sapiens, UniProt P17947 1-270). The following applies: protein: recombinant; tags: N-terminal GST; dsDNA, one strand shown. Put shortly:
as §1

The next experiment concerns the target SPIB (Homo sapiens, UniProt Q01892 1-262). The following applies: protein: recombinant; tags: N-terminal GST; dsDNA, one strand shown. Put shortly:
as §1

The target in another experiment is T6, ELK3 (Homo sapiens, UniProt P41970 1-407).
T6 sequence: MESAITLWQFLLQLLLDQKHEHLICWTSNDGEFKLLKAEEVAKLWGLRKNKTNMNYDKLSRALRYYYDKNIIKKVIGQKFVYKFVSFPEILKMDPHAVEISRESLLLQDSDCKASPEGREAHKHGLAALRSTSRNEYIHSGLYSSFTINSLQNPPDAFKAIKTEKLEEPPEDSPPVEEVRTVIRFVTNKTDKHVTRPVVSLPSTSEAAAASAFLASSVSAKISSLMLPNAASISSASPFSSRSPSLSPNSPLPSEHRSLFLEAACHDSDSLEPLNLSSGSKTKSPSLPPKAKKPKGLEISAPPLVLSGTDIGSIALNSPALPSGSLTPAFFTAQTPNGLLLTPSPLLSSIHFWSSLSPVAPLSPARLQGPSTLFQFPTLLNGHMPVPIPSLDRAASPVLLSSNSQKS
The following applies: protein: recombinant; tags: N-terminal GST; dsDNA, one strand shown. Put shortly:
as §1

In the next experiment the target is T7, FEV (Homo sapiens, UniProt Q99581 1-238).
T7 sequence: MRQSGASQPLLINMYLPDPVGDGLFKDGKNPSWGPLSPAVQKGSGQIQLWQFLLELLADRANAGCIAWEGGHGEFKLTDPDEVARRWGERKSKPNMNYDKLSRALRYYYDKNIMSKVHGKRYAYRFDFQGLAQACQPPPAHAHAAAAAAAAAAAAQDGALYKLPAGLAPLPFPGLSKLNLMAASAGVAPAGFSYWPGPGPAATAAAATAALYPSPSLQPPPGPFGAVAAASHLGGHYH
The following applies: protein: recombinant; tags: N-terminal GST; dsDNA, one strand shown. Put shortly:
as §1

Another experiment concerns the target ETV5 (Homo sapiens, UniProt P41161 1-510). The following applies: protein: recombinant; tags: N-terminal GST; dsDNA, one strand shown. Put shortly:
as §1

The target in the next experiment is HSF1 (Homo sapiens, UniProt Q00613 1-529). The following applies: protein: recombinant; tags: N-terminal GST; chain copies: 3; dsDNA, one strand shown. Put shortly: as §1
A further experiment concerns the target T8, SPIC (Homo sapiens, UniProt Q8N5J4 1-248).
T8 sequence: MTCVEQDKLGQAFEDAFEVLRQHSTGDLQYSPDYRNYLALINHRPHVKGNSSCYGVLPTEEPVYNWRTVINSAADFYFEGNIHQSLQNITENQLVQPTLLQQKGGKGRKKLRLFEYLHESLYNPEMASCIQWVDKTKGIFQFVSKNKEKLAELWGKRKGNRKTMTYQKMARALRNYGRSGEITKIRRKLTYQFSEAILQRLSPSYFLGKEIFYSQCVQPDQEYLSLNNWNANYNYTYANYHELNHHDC
The following applies: protein: recombinant; tags: N-terminal GST; dsDNA, one strand shown. Put shortly: as §1

For the next experiment, the target named is ELF4 (Homo sapiens, UniProt Q99607 1-663). The following applies: protein: recombinant; tags: N-terminal GST; dsDNA, one strand shown. Put shortly:
as §1

For the next experiment, the target named is T9, ELK4 (Homo sapiens, UniProt P28324-2 1-405).
T9 sequence: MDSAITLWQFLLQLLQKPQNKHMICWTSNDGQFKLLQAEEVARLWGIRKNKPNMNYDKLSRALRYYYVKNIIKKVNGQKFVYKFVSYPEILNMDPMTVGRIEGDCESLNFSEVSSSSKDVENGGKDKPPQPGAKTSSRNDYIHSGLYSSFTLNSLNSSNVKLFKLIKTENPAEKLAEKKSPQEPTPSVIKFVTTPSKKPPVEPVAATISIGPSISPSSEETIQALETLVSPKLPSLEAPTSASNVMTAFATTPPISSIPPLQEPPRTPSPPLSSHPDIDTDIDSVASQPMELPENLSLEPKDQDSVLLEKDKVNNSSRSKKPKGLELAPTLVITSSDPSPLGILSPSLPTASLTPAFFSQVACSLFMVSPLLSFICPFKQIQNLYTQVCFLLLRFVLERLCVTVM
The following applies: protein: recombinant; tags: N-terminal GST; dsDNA, one strand shown. Put shortly:
as §1

A further experiment deals with T10, ETV2 (Homo sapiens, UniProt O00321 1-342).
T10 sequence: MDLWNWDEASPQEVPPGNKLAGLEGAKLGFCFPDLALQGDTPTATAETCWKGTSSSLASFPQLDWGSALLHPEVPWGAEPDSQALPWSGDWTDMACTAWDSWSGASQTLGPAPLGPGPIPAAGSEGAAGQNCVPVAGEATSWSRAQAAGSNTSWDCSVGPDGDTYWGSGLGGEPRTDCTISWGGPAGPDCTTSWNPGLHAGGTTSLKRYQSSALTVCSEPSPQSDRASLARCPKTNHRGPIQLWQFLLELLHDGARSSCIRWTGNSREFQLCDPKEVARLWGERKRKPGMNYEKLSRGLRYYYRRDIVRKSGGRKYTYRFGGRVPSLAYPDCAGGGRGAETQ
The following applies: protein: recombinant; tags: N-terminal GST; dsDNA, one strand shown. Put shortly:
as §1

A further experiment deals with T11, ELF3 (Homo sapiens, UniProt P78545 1-371).
T11 sequence: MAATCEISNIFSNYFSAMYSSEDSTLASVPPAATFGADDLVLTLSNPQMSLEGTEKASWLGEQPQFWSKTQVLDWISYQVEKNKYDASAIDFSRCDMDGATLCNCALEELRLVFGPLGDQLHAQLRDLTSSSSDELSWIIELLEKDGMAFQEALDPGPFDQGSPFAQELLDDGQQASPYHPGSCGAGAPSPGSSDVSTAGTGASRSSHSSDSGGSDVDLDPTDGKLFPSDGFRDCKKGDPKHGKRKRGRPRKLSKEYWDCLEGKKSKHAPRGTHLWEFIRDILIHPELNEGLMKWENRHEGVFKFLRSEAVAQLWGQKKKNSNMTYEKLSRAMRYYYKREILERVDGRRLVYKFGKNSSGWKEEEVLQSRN
The following applies: protein: recombinant; tags: N-terminal GST; dsDNA, one strand shown. Put shortly: as §1

A further experiment addresses CRX (Homo sapiens, UniProt O43186 1-299). The following applies: protein: recombinant; tags: N-terminal GST; dsDNA, one strand shown. Put shortly:
as §1

Another experiment addresses ETV1 (Homo sapiens, UniProt P50549 1-477). The following applies: protein: recombinant; tags: N-terminal GST; dsDNA, one strand shown. Put shortly:
as §1

CRX, sequence (O43186 whole entry): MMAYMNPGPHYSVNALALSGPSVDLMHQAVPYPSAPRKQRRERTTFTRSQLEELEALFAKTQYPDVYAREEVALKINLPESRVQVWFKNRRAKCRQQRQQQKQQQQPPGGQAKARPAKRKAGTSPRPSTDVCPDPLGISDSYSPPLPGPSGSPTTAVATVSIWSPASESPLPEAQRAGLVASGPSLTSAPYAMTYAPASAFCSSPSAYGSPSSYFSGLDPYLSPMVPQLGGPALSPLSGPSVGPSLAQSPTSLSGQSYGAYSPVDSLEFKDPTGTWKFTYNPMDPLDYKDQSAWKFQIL
ELF1, sequence (P32519 whole entry): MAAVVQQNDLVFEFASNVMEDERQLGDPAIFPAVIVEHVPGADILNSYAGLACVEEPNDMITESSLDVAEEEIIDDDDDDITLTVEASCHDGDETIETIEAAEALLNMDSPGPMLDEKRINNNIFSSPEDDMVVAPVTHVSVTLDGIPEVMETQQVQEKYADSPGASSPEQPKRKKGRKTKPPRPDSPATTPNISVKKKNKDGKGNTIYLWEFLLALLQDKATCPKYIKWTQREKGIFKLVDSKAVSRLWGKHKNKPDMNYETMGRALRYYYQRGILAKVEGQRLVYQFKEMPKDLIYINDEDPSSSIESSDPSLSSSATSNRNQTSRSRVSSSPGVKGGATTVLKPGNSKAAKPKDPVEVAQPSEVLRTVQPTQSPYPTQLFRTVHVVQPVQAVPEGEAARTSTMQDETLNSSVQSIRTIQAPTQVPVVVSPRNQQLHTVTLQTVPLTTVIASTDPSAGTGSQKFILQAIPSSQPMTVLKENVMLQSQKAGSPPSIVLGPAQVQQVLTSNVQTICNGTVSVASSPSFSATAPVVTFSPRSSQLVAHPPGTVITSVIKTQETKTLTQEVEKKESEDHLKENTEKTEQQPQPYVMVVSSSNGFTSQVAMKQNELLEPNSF
ETV5, sequence (P41161 whole entry): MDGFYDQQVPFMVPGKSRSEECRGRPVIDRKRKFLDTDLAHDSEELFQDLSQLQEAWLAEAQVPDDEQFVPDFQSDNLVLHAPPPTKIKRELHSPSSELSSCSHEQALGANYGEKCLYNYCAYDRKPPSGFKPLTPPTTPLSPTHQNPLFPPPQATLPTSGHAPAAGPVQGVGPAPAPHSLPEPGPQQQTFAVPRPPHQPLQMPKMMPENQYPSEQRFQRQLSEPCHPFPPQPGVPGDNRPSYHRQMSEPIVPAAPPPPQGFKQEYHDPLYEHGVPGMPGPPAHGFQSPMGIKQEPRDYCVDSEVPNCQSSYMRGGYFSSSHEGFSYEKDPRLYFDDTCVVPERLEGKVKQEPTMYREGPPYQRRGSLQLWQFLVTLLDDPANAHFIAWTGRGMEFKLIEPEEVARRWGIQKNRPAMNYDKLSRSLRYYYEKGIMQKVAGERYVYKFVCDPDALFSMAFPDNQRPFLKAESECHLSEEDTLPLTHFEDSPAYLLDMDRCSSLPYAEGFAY
ETV1, sequence (P50549 whole entry): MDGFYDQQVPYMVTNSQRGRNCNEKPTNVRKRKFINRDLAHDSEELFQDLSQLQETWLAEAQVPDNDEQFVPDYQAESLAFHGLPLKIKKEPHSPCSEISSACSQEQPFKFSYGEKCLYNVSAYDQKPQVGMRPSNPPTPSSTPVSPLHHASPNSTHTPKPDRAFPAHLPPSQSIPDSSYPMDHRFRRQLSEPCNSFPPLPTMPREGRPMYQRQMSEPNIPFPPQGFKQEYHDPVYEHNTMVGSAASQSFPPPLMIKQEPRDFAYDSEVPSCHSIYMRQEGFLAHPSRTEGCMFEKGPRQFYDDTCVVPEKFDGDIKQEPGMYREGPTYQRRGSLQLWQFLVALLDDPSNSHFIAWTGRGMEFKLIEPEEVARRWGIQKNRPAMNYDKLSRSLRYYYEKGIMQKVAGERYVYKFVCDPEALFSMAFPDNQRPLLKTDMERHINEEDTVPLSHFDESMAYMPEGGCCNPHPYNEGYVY
SPIB, sequence (Q01892 whole entry): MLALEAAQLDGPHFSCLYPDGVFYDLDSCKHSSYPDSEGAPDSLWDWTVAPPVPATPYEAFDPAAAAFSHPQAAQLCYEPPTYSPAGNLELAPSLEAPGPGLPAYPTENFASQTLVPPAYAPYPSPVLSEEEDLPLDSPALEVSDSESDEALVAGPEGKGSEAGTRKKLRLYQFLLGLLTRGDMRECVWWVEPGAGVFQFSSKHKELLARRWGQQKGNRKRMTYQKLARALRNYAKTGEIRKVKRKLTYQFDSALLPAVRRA
HSF1, sequence (Q00613 whole entry): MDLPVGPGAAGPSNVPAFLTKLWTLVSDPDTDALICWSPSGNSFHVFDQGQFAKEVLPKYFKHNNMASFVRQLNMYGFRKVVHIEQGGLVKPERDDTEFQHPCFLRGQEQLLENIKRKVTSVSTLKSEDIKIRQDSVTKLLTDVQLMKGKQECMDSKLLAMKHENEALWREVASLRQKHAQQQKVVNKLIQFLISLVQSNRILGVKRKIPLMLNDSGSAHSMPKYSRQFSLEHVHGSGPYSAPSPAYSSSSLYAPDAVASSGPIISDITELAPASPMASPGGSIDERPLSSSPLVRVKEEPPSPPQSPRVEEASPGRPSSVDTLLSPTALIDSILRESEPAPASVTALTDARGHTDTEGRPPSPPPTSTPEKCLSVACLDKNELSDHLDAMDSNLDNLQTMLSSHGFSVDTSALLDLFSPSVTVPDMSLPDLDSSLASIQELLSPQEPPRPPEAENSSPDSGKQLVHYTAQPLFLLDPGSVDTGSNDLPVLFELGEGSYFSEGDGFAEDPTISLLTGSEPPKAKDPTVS
ELF4, sequence (Q99607 whole entry): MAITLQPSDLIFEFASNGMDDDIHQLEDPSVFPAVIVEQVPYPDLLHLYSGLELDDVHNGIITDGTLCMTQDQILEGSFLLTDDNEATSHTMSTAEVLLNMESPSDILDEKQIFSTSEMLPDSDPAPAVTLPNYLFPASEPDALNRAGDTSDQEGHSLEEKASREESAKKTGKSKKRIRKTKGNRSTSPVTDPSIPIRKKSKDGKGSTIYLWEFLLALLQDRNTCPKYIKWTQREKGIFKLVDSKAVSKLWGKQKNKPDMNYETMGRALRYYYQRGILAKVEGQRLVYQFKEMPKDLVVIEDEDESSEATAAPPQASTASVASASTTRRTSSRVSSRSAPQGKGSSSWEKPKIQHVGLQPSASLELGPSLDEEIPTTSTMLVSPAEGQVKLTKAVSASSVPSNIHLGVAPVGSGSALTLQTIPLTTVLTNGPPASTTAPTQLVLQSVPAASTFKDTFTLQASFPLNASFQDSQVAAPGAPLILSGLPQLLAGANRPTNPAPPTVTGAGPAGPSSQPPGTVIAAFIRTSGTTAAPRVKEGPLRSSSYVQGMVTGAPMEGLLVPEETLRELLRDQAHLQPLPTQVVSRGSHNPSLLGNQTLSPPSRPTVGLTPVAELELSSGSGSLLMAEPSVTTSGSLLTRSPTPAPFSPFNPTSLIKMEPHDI

As for ATAAAC, the binding signal with FLI1 is 1.22 fold enrichment (6-mer frequency, TF over GST control); with ELK1 it was 1.16 fold enrichment (6-mer frequency, TF over GST control); with GABPA, 1.11 fold enrichment (6-mer frequency, TF over GST control); in the experiment with ERG, 1.11 fold enrichment (6-mer frequency, TF over GST control); in the experiment with ELF1, 1.14 fold enrichment (6-mer frequency, TF over GST control); with EHF, 1.07 fold enrichment (6-mer frequency, TF over GST control). In addition, the binding signal with SPI1 is 1.14 fold enrichment (6-mer frequency, TF over GST control); with SPIB, 1.19 fold enrichment (6-mer frequency, TF over GST control); with ELK3, 1.14 fold enrichment (6-mer frequency, TF over GST control); in the experiment with FEV, 1.13 fold enrichment (6-mer frequency, TF over GST control); with ETV5 it was 1.19 fold enrichment (6-mer frequency, TF over GST control); with HSF1 it was 1.27 fold enrichment (6-mer frequency, TF over GST control). Moreover, the binding signal with SPIC is 1.2 fold enrichment (6-mer frequency, TF over GST control); with ELF4, 1.16 fold enrichment (6-mer frequency, TF over GST control); with ELK4, 1.13 fold enrichment (6-mer frequency, TF over GST control); with ETV2, 1.19 fold enrichment (6-mer frequency, TF over GST control); with ELF3, 1.13 fold enrichment (6-mer frequency, TF over GST control); with CRX, 1.5 fold enrichment (6-mer frequency, TF over GST control). For the same sequence, the binding signal with ETV1 is 1.11 fold enrichment (6-mer frequency, TF over GST control).
